Source: PubChem BioAssay (Buhrlage Lab, Dana-Farber Cancer Institute and Novartis Institutes for BioMedical Research (Cambridge, Mass))
USP17 inh – inhibitors of human USP17 deubiquitinase; 6.5% of 47,000 active; inhibition, % at 50 µM; purified USP17, Ub-rhodamine cleavage fluorescence, 3 h; A8MUK1
USP30 inh – inhibitors of human USP30 deubiquitinase; Q70CQ3; purified USP30, Ub-rhodamine cleavage fluorescence; inhibition, % at 25 µM; 5.3% of 47,000 active; AID 1645860
Target sequence (Q70CQ3 whole entry, looked up): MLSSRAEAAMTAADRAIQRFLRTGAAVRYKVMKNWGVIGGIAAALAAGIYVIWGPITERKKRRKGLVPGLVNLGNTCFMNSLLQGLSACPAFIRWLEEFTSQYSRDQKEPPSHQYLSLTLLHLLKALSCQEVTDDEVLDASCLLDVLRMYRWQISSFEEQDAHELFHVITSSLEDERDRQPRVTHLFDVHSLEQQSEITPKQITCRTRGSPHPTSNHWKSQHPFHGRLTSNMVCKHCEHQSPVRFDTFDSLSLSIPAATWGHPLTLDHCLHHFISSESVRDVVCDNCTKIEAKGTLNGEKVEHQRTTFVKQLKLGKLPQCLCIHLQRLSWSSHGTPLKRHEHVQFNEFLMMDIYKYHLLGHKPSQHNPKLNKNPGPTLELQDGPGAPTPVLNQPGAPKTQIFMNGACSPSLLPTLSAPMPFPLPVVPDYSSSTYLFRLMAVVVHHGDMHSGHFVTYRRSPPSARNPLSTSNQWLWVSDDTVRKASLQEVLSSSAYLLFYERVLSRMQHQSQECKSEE
USP28 inh – blocks human USP28 ubiquitin-rhodamine cleavage | Q96RU2 | purified USP28, Ub-rhodamine cleavage fluorescence, 30 min | inhibition, % at 25 µM | 3% of 47,000 active | AID 1645857
An asterisk follows results filed as active; i = inactive; . = no result shown. Compounds with a hit are over-represented: about 11% of the library has one in this group of screens. No stated cut-off is given here; in the data, active means inhibition above about 30%; inactive means the rest.

SMILES | USP17 inh | USP30 inh | USP28 inh
COc1ccc(NS(=O)(=O)c2ccc3c(c2)CCCC(=O)N3)cc1 | -3 | 0 | -9
O=C(NC1CCC1)[C@H]1C[C@@H]2CN(Cc3cccc(Cl)c3)C[C@H]1O2 | -6 | 0 | -9
Cn1nccc1C(=O)N1CC[C@H]2NC(=O)c3ccccc3OCC/C=C/C[C@H]2C1 | -7 | -17 | -6
Cc1cccc(C(=O)NCCc2nc3ccccc3n2Cc2ccccc2F)c1 | 17 | -5 | 2
COc1ccccc1C(=O)NCc1nc2ccccc2n1Cc1cc(C)ccc1C | 67* | 71* | -7
O=C(Nc1ccc(-n2cccc2)c(Cl)c1)c1cccc([N+](=O)[O-])c1 | 27 | -65 | -31
Cc1cc(C)c(C(=O)CSc2nnc(-c3cccnc3)n2C)cc1C | 0 | 2 | -2
O=C(c1ccc(-n2cccn2)nc1)N1CCCC(c2cnccn2)C1 (centres undefined) | 9 | 15 | 7
Cc1ccc(CNC(=O)CCCn2c(=O)c3ccccc3n(CC(=O)Nc3cc(C)[nH]n3)c2=O)cc1 | 1 | 4 | 0
COc1ccc(-c2ccc(CCC(=O)Nc3c(C)cccc3C)o2)cc1 | 26 | 44* | 12
O=C(CCc1ccccc1)C[C@H](O)CCc1ccccc1 | 18 | 23 | 14
COc1ccc(C2C(C(=O)C(C)(C)C)N3c4ccccc4C=CC3C23C(=O)c2ccccc2C3=O)c(OC)c1 (centres undefined) | -158 | i | -264
O=C(Nc1ccncc1)c1ccc[nH]c1=O | 17 | 21 | 13
COc1ccc(C(=O)N(Cc2ccco2)Cc2ccco2)cc1Cl | 4 | -2 | 3
Cc1ccc(CNc2cc(-n3cccn3)ncn2)cc1 | 20 | -3 | 31*
CC(C)C(NC(=O)c1ccccc1Br)C(=O)OCC(=O)c1c[nH]c2ccccc12 (centres undefined) | 2 | -114 | -27
CCOC(=O)c1cnn(-c2ccc(C(=O)Nc3ccc(C)c(Cl)c3)cc2)c1N | 62* | 15 | 13
CCN(c1cccc(C)c1)S(=O)(=O)c1ccc2[nH]c(=O)ccc2c1 | -4 | -5 | 13
Cc1ccc(CNC(=O)c2nc(-c3ccc4c(c3)OCC(=O)N4C)no2)cc1 | 19 | 41* | -10
O=C(NCCc1ccccc1)c1ccc2nc(-n3cccc3)sc2c1 | -146 | -473 | -178
CCOc1ccc(-c2cc3c(=O)n(CC(=O)Nc4ccccc4OC)ccn3n2)cc1 | 2 | 6 | -1
COc1cc2oc(=O)c(CC(=O)N[C@@H](Cc3c[nH]c4ccccc34)C(=O)O)c(C)c2cc1OC | . | -4 | -3
COc1ccccc1C1C(C(=O)Nc2ccc(F)cc2)=C(C)Nc2nc3ccccc3n21 (centres undefined) | 5 | -2 | 6
CC(C)c1ccc(NC(=O)COC(=O)c2ccc3[nH]c4c(c3c2)CCCC4)cc1 | 58* | -20 | 0
O=C1CC(c2noc(C3(c4ccccc4)CC3)n2)CN1c1ccccc1 (centres undefined) | 1 | -4 | 4
SMILES | USP17 inh | USP30 inh | USP28 inh
Cc1noc(-c2nn(C)c3c2CN(C(=O)C2(c4ccccc4)CC2)CC3)n1 | 1 | 5 | -1
N#Cc1ccccc1Cn1c(=O)n(CCCCC(=O)NCc2ccco2)c(=O)c2ccccc21 | 51* | -16 | 2
COc1c(C)c(OC(=O)c2c(C)c(C)c(OC(=O)c3c(C)c(C)c(O)c(C)c3O)c(C)c2OC)c(C)c(C)c1C(=O)O | 51* | 54* | 70*
CC(C)CN1[C@H]2CCN(Cc3cnn(C)c3)CC[C@@H]2Oc2ccccc2S1(=O)=O | -38 | . | .
Cc1ccc(NC(=O)c2nc3c(s2)CCCN3C(=O)C2CC2)cn1 | 10 | 6 | 7
Nc1cc(C2CCN(S(=O)(=O)c3ccc4c(c3)CCCC4)CC2)no1 | 16 | 48* | 10
COc1ccc(CC(=O)Nc2cc(F)c3nc(N4CCOCC4)ccc3c2)cc1 | -4 | -18 | -18
Cc1ccc2[nH]cc(S(=O)(=O)c3cc(Cl)cc(Cl)c3)c(=O)c2c1 | 48* | -33 | -3
COc1ccc(-c2ccnc(-c3ccc(OCc4cccc(F)c4)cc3)n2)cc1 | 56* | 41* | 12
C[C@H]1CC[C@H]2[C@@H](C=C[C@]3(O)COC(=O)[C@]23C)C1 | -19 | -9 | -4
O=C(CSc1ccccc1C(=O)O)NCc1ccc2c(c1)OCO2 | 0 | 14 | -8
Cc1ccc2[nH]c(=O)c(-c3nc4cccc(C)n4c3NCc3ccc4c(c3)OCO4)cc2c1 | 26 | -19 | 4
O=C(Cn1c(=O)n(Cc2ccc3c(c2)OCO3)c(=O)c2ncccc21)NCc1ccccc1 | 76* | 85* | 62*
COc1ccc(-c2onc(C)c2C)cc1S(=O)(=O)NCc1ccccc1 | -40 | 1 | -3
COc1cccc(Nc2nc3c(S(=O)(=O)c4ccccc4)nnn3c3ccccc23)c1 | 85* | . | .
